3T3 cytotox – Cytotoxic Profiling in NIH 3T3 Cell Line of Diverse Libraries Using Quantitative High-Throughput Screening; Potency, µM (titrated, usually from 96.7 µM), hits mostly inhibitors; 94,000 tested, 4.3% active; NIH 3T3 viability, CellTiter-Glo ATP luminescence, 48-72 h; AID 1345082, 2018; also: nearly all actives have a fitted effect of over 55% in size
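Mouse fibroblast NIH 3T3 cells, 400 per well, received compound via pintool and were incubated for 48 or 72 hr prior to CellTiter-Glo ATP luminescence measurement.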
HEK293 tox – Cytotoxic Profiling in HEK 293 Cell Line of Diverse Libraries Using Quantitative High-Throughput Screening | HEK 293 viability, ATP luminescence (CellTiter-Glo), 48-72 h | Potency, µM (doses to about 115 µM), most hits filed as inhibitors | 94,000 tested, 6.6% active | AID 1345083, 2018; also: nearly all actives have a fitted effect of over 60% in size
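qHTS cytotoxicity; HEK 293, 250 cells/well; compound pinned; 48 or 72 hr, 37 degree Celsius, 5% CO2, 95% humidity; CellTiter-Glo, 10 min RT; luminescence (ATP).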
NPR1 antag – Natriuretic polypeptide receptor (hNpr1) antagonism - Primary qHTS; Potency, µM (series often up to 46.3 µM), actives largely listed as inhibitors; 76,000 tested, 1.6% active; Atrial natriuretic peptide receptor 1 (Homo sapiens), P16066; HEK293 hNpr1 GloSensor cGMP, ANP-stimulated luminescence; calls by dose curve; also: nearly all actives have a fitted effect of over 60% in size
Target sequence (P16066 whole entry, looked up): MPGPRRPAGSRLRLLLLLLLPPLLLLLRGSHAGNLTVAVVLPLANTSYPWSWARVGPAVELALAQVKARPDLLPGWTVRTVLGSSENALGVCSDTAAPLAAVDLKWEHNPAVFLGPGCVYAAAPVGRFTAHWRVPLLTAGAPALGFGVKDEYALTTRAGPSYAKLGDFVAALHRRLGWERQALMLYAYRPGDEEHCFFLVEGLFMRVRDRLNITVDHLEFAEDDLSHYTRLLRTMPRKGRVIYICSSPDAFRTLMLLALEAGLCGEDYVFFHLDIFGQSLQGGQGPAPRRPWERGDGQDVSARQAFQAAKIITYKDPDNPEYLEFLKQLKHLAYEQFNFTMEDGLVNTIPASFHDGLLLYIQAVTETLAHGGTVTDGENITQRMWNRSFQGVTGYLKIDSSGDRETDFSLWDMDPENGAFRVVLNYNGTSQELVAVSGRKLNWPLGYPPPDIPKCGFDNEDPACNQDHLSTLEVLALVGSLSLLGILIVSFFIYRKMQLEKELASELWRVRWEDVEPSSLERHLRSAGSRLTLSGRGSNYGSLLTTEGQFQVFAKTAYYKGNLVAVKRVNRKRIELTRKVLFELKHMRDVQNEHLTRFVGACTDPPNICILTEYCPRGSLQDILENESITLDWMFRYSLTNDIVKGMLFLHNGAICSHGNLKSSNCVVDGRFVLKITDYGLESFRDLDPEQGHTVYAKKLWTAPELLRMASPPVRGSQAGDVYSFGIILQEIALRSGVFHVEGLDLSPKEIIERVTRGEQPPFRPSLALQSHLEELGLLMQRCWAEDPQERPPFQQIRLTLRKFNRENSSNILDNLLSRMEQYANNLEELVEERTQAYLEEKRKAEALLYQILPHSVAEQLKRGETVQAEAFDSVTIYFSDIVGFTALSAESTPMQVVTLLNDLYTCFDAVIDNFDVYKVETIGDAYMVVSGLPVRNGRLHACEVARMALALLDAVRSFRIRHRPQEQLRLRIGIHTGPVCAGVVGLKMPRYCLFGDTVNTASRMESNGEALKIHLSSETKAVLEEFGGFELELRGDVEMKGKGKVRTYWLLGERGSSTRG
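HEK293 cells stably expressing human Npr1 and cGMP GloSensor pGS-40F, loaded 2 h with 2% GloSensor reagent, given compound 30 min at room temperature. Luminescence read before and 20 min after 0.1 nM hNppA.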
Luciferase inh – Firefly luciferase inhibition profiling of diverse chemical library using quantitative high-throughput screening. 76,000 tested, 2.5% active. Luciferin 4-monooxygenase (Photinus pyralis), P08659. Potency, µM (highest dose often 115 µM), hits mostly inhibitors. purified P. pyralis luciferase, luminescence, biochemical; also: nearly all actives have a fitted effect of over 65% in size
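Cell-free enzyme assay, 10nM P. pyralis luciferase, luciferin and ATP each at 10uM. Inhibition profiled over a 6-point titration, read as luminescence.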
GPT2 inhibitor – Primary qHTS assay for inhibitors of Glutamate pyruvate transaminase 2 (GPT2); 100,000 tested, 0.25% active; AID 1671188, 2021; Alanine aminotransferase 2 (Homo sapiens), Q8TD30; Recombinant GPT2, coupled pyruvate oxidase/HRP Amplex Red fluorescence; Potency, µM (titrated, usually from 57.7 µM), usual class: inhibitors; also: nearly all actives have a fitted effect of over 60% in size
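Fluorescence of coupled pyruvate oxidase/HRP/Amplex Red system (50uM Amplex, 30 min, dark) reports pyruvate formed by GPT2. Enzyme reaction: 10ng/uL GPT2, 2mM L-alanine, 250uM a-KG, 30 min room temperature, pH 7.5; 50uM AOA control.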
Numbers stand for hits; – = inactive; ? = inconclusive; · = no result given. Hits are enriched below; roughly 10% of the tested compounds scored in any of these assays. Unless noted, calls follow the shape of the dose curve; as a rule, active = well fitted curve in the direction sought with a large enough effect; inconclusive = small, poorly fitted or top-dose-only effect, or another doubt; inactive = no such curve, though single readings can be large; an effect the other way counts as inactive or inconclusive.

SMILES	3T3 cytotox	HEK293 tox	NPR1 antag	Luciferase inh	GPT2 inhibitor
COc1ccc(-c2nc(-c3c(C)noc3C)cc3cc(CO)oc23)cn1	?	?	–	–	–
COc1ccc(C(=O)N2CCC(Oc3ccc(-c4noc(-c5ccccc5)n4)cc3)C2)cn1 (stereo not drawn)	–	–	11.2µM	?	–
Cc1nn(-c2ccccc2)c2c1C(C1CC1)N(C1CN([S+](=O)([O-])c3c(C)noc3C)C1)C2=O (stereo not drawn)	–	–	·	·	·
Cc1ccc(CNC(=O)N2CCCCCNC(=O)CC2c2ccccc2)cc1 (stereo not drawn)	–	–	–	–	?
c1cncc(-c2cnc3n[nH]c(-c4ccc5c(c4)OCO5)c3n2)c1	?	28µM	–	–	–
COc1cccc(C(=O)NC2CN(c3ccnc4ccnn34)C2)c1	?	?	·	·	–
O=C1CC2(CCN(C(=O)C3CCCN(C(=O)c4ccc(Cl)nc4)C3)CC2)Oc2ccccc2N1 (stereo not drawn)	–	–	·	·	–
Cc1ccccc1Cc1c(C)nc2c(C(=O)NCCc3noc(-c4ccncc4)n3)cnn2c1C	?	44.7µM	–	–	–
Cc1nn(-c2ccccc2)c2c1C(C)N(C1CCN(C(=O)c3cccc(C(F)(F)F)c3)CC1)C2=O (stereo not drawn)	?	45µM	·	·	·
Cc1ccc(C2NC(=O)N(CC(=O)Nc3ccc(C(F)(F)F)cc3)C3=C2C(=O)OC3)cc1 (stereo not drawn)	31.6µM	25.1µM	?	–	–
COc1cccc(-c2noc(NCc3cccc(Cl)c3)n2)c1OC	?	79µM	–	–	–
CC(C)C[C@@H]1N[C@H](C(=O)NCCCn2ccnc2)Cc2c[nH]c3cccc1c23	?	?	–	–	–
Cc1nn(-c2ccccc2)c2c1C(C(C)C)N(C1CCCN(C(=O)C(C)(C)C)C1)C2=O (stereo not drawn)	–	?	·	·	·
O=C(C[C@@H]1CCNC[C@@H]1Cc1cc(CSc2ccccc2)on1)Nc1ccccc1	71µM	45µM	–	–	–
Cc1noc2c(NC3CCN(C)CC3)cc(-c3ccc(F)cc3)nc12	10µM	63.1µM	–	–	–
c1cncc(Nc2cc3c(cn2)CN(Cc2ccc4[nH]ccc4c2)CCN3)c1	?	89µM	–	40µM	–
CCC(CC)NC(=O)CN1C(=O)C(Oc2ccc(F)cc2)C12CCCCC2 (stereo not drawn)	?	?	·	·	–
Cc1cc(Cl)ccc1-n1nc(C)c([C@@H]2C=C[C@@H](NC(=O)c3ccc(N(C)C)cc3)C2)c1C	?	?	?	17.8µM	–
COc1ccc(C(=O)NCCC2CCN(C(=O)Nc3ccc(C)c(F)c3)CC2)cc1	?	–	–	3.55µM	–
CC(C)c1nc(N2CCCC2)ncc1C(=O)O	–	–	–	–	–
COC(=O)NC1CCN(Cc2cccc(-c3cccc(C)c3)c2)CC1	?	?	·	·	–
Cn1c(C(=O)N2CCNc3cnc(Nc4cccc(C(F)(F)F)c4)nc3C2)cc2ccccc21	40µM	40µM	–	–	–
Cc1nn(-c2ccccc2)c2c1C(C)N(C1CCN(C(=O)c3ccccc3)CC1)C2=O (stereo not drawn)	?	35µM	·	·	·
Cc1c(-c2ccccc2F)[nH]c2ccc(CNC(=O)CN3CC(=O)NC3=O)cc12	?	?	–	16µM	–
CC1=C[C@@H](CNC(=O)CCC(=O)O)[C@H](C(C)C)C[C@H]1Cc1nc2ccncc2[nH]1	–	–	–	–	–
SMILES	3T3 cytotox	HEK293 tox	NPR1 antag	Luciferase inh	GPT2 inhibitor
COc1cccc(C(O)c2nc(C(=O)Nc3ccc4c(c3)CC(=O)N4)c(C)o2)c1 (stereo not drawn)	?	100µM	–	–	–
O=C(c1ccco1)N1CCN(C2CCC3(CCNCC3)CC2)CC1	–	–	–	–	–
CC(C)CNC(=O)c1coc(COc2ccc3c(c2)C(c2cccc(F)c2)N(C(=O)C2CC2)CC3)n1 (stereo not drawn)	12.6µM	14.1µM	?	–	–
O=C(NC1CC1)c1nc(-c2cccnc2)c2ccccn12	45µM	–	·	·	–
COCCNC(=O)C1(C)CN(Cc2ccccc2)Cc2ccc(Nc3ccccc3)nc21 (stereo not drawn)	?	?	–	–	–
CN1C(=O)c2cccn2CC1C(=O)NCCCc1ccccc1 (stereo not drawn)	–	–	·	·	–
CSc1ccc(-c2cccc(C(=O)NCCN[S+](=O)([O-])c3cccs3)c2)cc1	?	?	·	·	–
COCCNC(=O)c1cc(C2CC2)nc2c1c(C1CCCN1)nn2-c1ccccc1 (stereo not drawn)	?	79µM	·	·	–
Cc1cccc(-c2cccc(CN3CCC(NC(=O)c4ccccc4C)CC3)c2)c1	32µM	40µM	·	·	–
O=[S+]1([O-])NC2(CCN(Cc3ccc(C(F)(F)F)cc3)C2)CNc2ccccc21 (stereo not drawn)	?	45µM	?	–	–
CCc1nc2c(c(-c3ccc(O)cc3)n1)CN(Cc1cccc(C(F)(F)F)c1)CC2	?	?	–	–	–
CCn1cc(-c2ccc(Cl)cc2)cc1C(=O)NCCCN1CCOCC1	?	?	–	–	–
COc1ccc(-c2[nH]nc3ncc(-c4ccccc4F)nc23)c(C)c1	50µM	63µM	–	–	–
COC(=O)CNC(=O)c1cc(-c2cc(Cl)cc(Cl)c2)c2cccn2n1	?	?	·	·	–
COc1ccc(Nc2cnc3ccc(-c4cccc(CO)c4)nn23)cc1OC	?	?	–	?	–
CC(C)N[C@H]1CC(C)(C)[C@@H]2C[C@@](C)(O)CC[C@]12CCC(=O)NCCc1c[nH]c2ccccc12	?	?	–	–	–
COc1ccc(Nc2cc3c(cn2)CN(CCc2ccccc2)CCN3)cc1	25µM	32µM	–	?	–
c1cc(-c2nc3c(c(NCCCn4ccnc4)n2)CCNCC3)ccn1	–	–	–	–	–
Clc1ccccc1C1(c2ccnc(NC3CCC3)n2)CCNCC1	28µM	35µM	–	–	–
COc1ccc(C(=O)N2CCOCC3(CN(Cc4ccccc4)C3)C2)c(OC)n1	32µM	45µM	–	–	–
O=Cc1ccc(-c2cc(C(F)(F)F)ccc2Cl)cc1	–	–	·	·	–
Cc1cnc(Nc2ccc(N3CCN(C)CC3)cc2)nc1Nc1cccc(S(=O)(=O)NC(C)(C)C)c1	·	·	·	·	19µM
CCOC(=O)c1cccc(NC(=O)c2ccc3c(c2)N(C)C2CCCCCN2C3=O)c1 (stereo not drawn)	?	31.6µM	–	?	–
O=[S+]([O-])(c1cccc(C(F)(F)F)c1)N1CCN(Cc2ccccc2-c2cccnc2)CC1	35µM	?	·	·	–
